Records with an inconclusive call do not appear. Activity calls are given as the source filed them. Unless noted, calls follow the shape of the dose curve; as a rule, active = well fitted curve in the direction sought with a large enough effect; inconclusive = small, poorly fitted or top-dose-only effect, or another doubt; inactive = no such curve, though single readings can be large; an effect the other way counts as inactive or inconclusive.
Tests used:
[1] = qHTS Assay for Identifying Gametocytocidal Compounds (AID 743244);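 also: % is scaled to controls: 0 for no effect and ±100 for the full control effect; actives lower the fluorescent signal which means gametocytes are killed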; conditions: P. falciparum 3D7 stage III-V gametocytes, alamarBlue, 72 h; max response: active compounds read low
Procedure, shortened: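 In this qHTS viability screen, late-stage 3D7 gametocytes are incubated with compound for 72 h, then with alamarBlue for 24 h; reduced resorufin fluorescence marks killing.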

[2] = P-glycoprotein substrates identified in KB-8-5-11 adenocarcinoma cell line, qHTS therapeutic library screen (AID 1346987); also: % is scaled to controls: 0 for no effect and ±100 for the full control effect; nearly all actives have a fitted effect of over 65% in size
Procedure, shortened: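 P-gp-mediated resistance screen: KB-8-5-11 cells treated 72 h with compounds in dose-response. CellTiter-Glo viability.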

Furin (Homo sapiens) = Furin (Homo sapiens) (UniProt P09958); assay: Furin counterscreen qHTS for Zika virus inhibitors (AID 1347149);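 also: purified recombinant full-length human furin enzyme at 5 nM; fluorescence gain from furin cutting a BOC-RVRR-AMC peptide substrate over 15 min; top concentration of the series differs between compounds; plate controls were no-inhibitor control for no effect and no-enzyme control for full effect; nearly all actives have a fitted effect of over 70% in size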
Furin (Homo sapiens), sequence (P09958 whole entry, looked up): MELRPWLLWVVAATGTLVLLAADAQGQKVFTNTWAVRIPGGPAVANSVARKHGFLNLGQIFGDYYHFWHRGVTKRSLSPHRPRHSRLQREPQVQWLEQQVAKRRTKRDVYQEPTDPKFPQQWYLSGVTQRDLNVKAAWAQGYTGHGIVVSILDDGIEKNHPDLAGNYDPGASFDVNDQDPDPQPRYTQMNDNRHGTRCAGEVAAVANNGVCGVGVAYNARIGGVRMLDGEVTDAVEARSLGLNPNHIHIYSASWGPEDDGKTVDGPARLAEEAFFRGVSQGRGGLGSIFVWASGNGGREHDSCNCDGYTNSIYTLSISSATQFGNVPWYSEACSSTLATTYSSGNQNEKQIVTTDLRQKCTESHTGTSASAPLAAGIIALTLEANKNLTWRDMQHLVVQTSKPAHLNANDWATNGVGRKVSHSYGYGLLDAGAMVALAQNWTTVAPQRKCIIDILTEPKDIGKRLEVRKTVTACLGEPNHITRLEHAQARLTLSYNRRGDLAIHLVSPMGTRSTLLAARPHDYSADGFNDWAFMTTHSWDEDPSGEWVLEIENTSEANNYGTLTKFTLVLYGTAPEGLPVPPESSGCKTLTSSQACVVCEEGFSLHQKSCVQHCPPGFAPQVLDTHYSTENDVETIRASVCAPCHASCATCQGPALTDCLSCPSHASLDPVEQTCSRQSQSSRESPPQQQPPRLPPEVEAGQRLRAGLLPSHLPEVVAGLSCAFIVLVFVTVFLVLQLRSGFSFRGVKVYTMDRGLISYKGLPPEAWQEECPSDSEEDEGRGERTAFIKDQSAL
Procedure, shortened: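 Fluorogenic cleavage of BOC-RVRR-AMC (2 microM final, Km ~15 µM) was monitored (ex 340, em 450 nm) at 37C after 15 min RT preincubation of 5 nM furin with compounds in HEPES pH 7.0 buffer with CaCl2 and Triton X-100. Percent inhibition was fitted to a 4-parameter Hill curve.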

[3] = test system: Zika virus NS2B-NS3 protease (unlinked); assay: Optimization of GU AMC qHTS for Zika virus inhibitors: Unlinked NS2B-NS3 protease assay (AID 1347151);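 also: 0% = no-inhibitor control and -100% = no-enzyme control; nearly all actives have a fitted effect of over 80% in size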
Procedure, shortened: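 Noncovalent NS2B hydrophilic domain–NS3 protease complex (25 nM final) in 10 mM Tris-HCl pH 8.0, 0.01% Tween 20; AMC substrate, room temperature 15 min (~20% conversion); fluorescence change normalized, 4-parameter Hill fit.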

[4] = Vero cells viability qHTS for Zika virus inhibitors (AID 1347167); also: % is scaled to controls: 0 for no effect and ±100 for the full control effect
Procedure, shortened: (§1)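 Cells seeded at 2.5 x 10^5 cells/mL in DMEM with 4% FBS and attached overnight at 37 degrees C, then exposed to compound for 24 to 48 hours. Viability read as ATP content by CellTiter Glo luminescence.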

[5] = HepG2 cells viability qHTS for Zika virus inhibitors (AID 1347168); also: % is scaled to controls: 0 for no effect and ±100 for the full control effect
Procedure, shortened: as §1

[6] = Primary qHTS for Huh7 cytotoxicity: counterscreen for inhibitors of MERS-S pseudotyped particle cell entry (AID 1479147; calls by dose curve); conditions: outcome: dose series up to 57.1 µM unless noted
[7] = Primary qHTS for Vero E6 cytotoxicity: counterscreen for inhibitors of SARS-S pseudo-typed particle cell entry (AID 1479150; calls by dose curve); conditions: outcome: dose series up to 57.1 µM unless noted
[8] = Cytotoxicity counterscreen for inhibitors of SARS-CoV-2 cell entry (AID 1645845; calls by dose curve; also: nearly all actives have a fitted effect of over 50% in size)
Procedure, shortened: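 HEK293-ACE2 cells (Expi293F stably expressing human ACE2) seeded overnight, then compound for 1 h plus 48 h at 37C. Viability as ATP content by luminescence; normalized to wells with cells and media-only wells.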

[9] = molecular target: Glutathione peroxidase 1 (Homo sapiens) (UniProt P07203); assay: Primary qHTS Assay for Inhibitors of Recombinant Selenoprotein Glutathione Peroxidase 1 (GPX1) (AID 1845191); also: % is scaled to controls: 0 for no effect and ±100 for the full control effect; nearly all actives have a fitted effect of over 65% in size
Glutathione peroxidase 1 (Homo sapiens), sequence (P07203 whole entry, looked up): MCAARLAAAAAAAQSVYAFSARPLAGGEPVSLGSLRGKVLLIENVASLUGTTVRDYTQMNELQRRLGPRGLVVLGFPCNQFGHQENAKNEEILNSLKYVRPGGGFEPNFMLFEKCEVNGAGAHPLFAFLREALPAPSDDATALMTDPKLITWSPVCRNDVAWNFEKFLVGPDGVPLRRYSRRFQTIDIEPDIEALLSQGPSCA
Procedure, shortened: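 GR-coupled assay: compounds preincubated 30 min at room temperature with GPX1, then reaction started with CHP; final 10 nM GPX1, 1 mM GSH, 0.5 mM CHP, 0.5 mM NADPH, 100 nM GR, 0.01% BSA, pH 7.5 Tris buffer. NADPH fluorescence (340/450 nm) read at 0 and 15 min.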

[10] = molecular target: Phospholipid hydroperoxide glutathione peroxidase GPX4 (Homo sapiens) (UniProt P36969); assay: Primary qHTS Assay for Inhibitors of Recombinant Selenoprotein Glutathione Peroxidase 4 (GPX4) (AID 1845192); also: nearly all actives have a fitted effect of over 65% in size
Phospholipid hydroperoxide glutathione peroxidase GPX4 (Homo sapiens), sequence (P36969 whole entry, looked up): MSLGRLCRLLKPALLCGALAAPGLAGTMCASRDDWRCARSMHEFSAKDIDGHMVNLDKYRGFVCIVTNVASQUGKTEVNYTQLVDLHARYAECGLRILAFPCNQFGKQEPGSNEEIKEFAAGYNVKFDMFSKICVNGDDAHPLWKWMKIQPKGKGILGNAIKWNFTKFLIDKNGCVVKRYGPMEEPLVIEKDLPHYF
Procedure, shortened: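 GR-coupled assay: recombinant GPX4 preincubated 30 min with compound at room temperature; final 200 nM GPX4, 1 mM GSH, 0.5 mM cumene hydroperoxide, 0.5 mM NADPH, 100 nM GR, 0.01% BSA, pH 7.5 Tris. NADPH fluorescence (340/450 nm) read at 0 and 15 min.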

KB-3-1 = assay: Cytotoxic Profiling of Annotated Libraries Using Quantitative High-Throughput Screening (AID 1296008); conditions: Five cell lines viability, CellTiter-Glo ATP luminescence, 48-72 h; max response: active compounds read low; also: % is scaled to controls: 0 for no effect and ±100 for the full control effect; nearly all actives have a fitted effect of over 60% in size
Procedure, shortened: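 Cells exposed to compounds for 48 or 72 hr at 37 degrees Celsius. Viability read as ATP-coupled luminescence with CellTiter-Glo after 10 min at room temperature.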

astro = assay: Drug repurposing screens with cells derived from glioblastoma tumor samples (AID 1345199); conditions: viability, ATP luminescence, 48 h; series mostly up to 45.9 µM; also: % is scaled to controls: 0 for no effect and ±100 for the full control effect; nearly all actives have a fitted effect of over 40% in size
Procedure, shortened: (§2)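 Four patient lines of CD133+ GBM neurospheres were screened at several concentrations; hits were retested in those lines plus three slower-growing GBM lines, using 48-hour treatment and ATP-based viability.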

[11] = Tertiary RLuc qRT-PCR qHTS assay for Zika virus inhibitors (AID 1347169); also: potency is read from the fitted curve at half-maximal effect; nearly all actives have a fitted effect of over 55% in size
Procedure, shortened: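 Vero cells (1,000/well) infected with recombinant ZIKV-RLuc (Cambodian) at MOI 1-2 after compound addition, 48-72 hrs at 37 degrees C. Live-cell Renilla luciferase substrate added; luminescence read after 1-1.5 hrs.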

[12] = Drug repurposing screens with cells derived from glioblastoma tumor samples (AID 1345199); conditions: GBM patient neurospheres viability, ATP luminescence, 48 h; Potency: tumour line A; series mostly up to 45.9 µM; also: % is scaled to controls: 0 for no effect and ±100 for the full control effect; nearly all actives have a fitted effect of over 40% in size
Procedure, shortened: as §2

[13] = molecular target: Luciferin 4-monooxygenase (Photinus pyralis) (UniProt P08659); assay: Biochemical firefly luciferase enzyme assay for NPC (AID 624030);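 also: purified P. pyralis luciferase at 10 nM with luciferin and ATP substrate; 0% = DMSO and -100% = full luciferase inhibition by PTC124 control; nearly all actives have a fitted effect of over 70% in size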
Luciferin 4-monooxygenase (Photinus pyralis), sequence (P08659 whole entry, looked up): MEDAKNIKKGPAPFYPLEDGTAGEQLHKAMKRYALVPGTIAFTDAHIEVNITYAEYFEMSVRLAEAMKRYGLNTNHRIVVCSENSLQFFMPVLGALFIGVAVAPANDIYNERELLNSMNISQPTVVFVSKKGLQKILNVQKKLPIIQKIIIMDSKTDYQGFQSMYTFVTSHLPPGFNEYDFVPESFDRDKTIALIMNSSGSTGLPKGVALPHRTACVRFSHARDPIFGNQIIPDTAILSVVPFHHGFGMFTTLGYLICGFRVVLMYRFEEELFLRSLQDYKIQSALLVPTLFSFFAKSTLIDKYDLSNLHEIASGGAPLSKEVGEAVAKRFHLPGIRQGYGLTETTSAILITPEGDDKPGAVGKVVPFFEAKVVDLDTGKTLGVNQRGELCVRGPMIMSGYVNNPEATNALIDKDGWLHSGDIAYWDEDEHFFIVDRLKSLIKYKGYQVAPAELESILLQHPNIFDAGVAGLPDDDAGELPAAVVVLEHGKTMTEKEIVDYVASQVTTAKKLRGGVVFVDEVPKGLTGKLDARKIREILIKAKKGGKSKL
Procedure, shortened: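 Purified P. pyralis luciferase at 10 nM in 50 mM Tris Acetate (final), luminescence read within 5 minutes of enzyme addition to compounds. Activity normalised to PTC124 versus DMSO; concentration-response curves classed by r2, magnitude and activity.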

Cc1ccc2c(c1)[C@]13CCCC[C@@H]1[C@H](C2)N(C)CC3
inactive: max response [1] -5.26% | Potency [2] | Potency (Furin (Homo sapiens)) | outcome [3] | Potency [4] | Potency [5] | outcome [6] | outcome [7] | Potency [8] | Potency [9] | Potency [10] | max response (KB-3-1) -5.13% | Potency (astro)

C[C@H]1[C@H]2Cc3ccc(O)cc3[C@]1(C)CCN2CCc1ccccc1
inactive: Potency (Furin (Homo sapiens)) | outcome [3] | Potency [4] | Potency [5] | max response (KB-3-1) -3.9%
active: Potency [11] 47.5 µM

C[C@@H]1[C@H]2Cc3ccc(O)cc3[C@]1(C)CCN2C
inactive: max response [1] -6.63% | Potency [2] | max response (KB-3-1) -14.3% | Potency [12] | Potency (astro)

O=P1(N(CCCl)CCCl)NC(OO)CCO1 (stereo unspecified)
inactive: Potency [13] | max response [1] -1.64% | Potency [2] | max response (KB-3-1) 2.7% | Potency [12] | Potency (astro)

CC(N)Cc1ccc2c(c1)OCO2 (stereo unspecified)
inactive: Potency [13] | max response [1] -8.54% | Potency [2] | max response (KB-3-1) -15.3% | Potency [12] | Potency (astro)
